Assay results: PubChem BioAssay (Tox21)
Results filed as inconclusive are left out. Activity calls are given as the source filed them. Unless noted, calls follow the shape of the full dose curve.

Key:
[1] = qHTS assay to identify small molecule antagonists of the vitamin D receptor (VDR) signaling pathway - cell viability counter screen (AID 743225; active = well fitted curve in the direction sought with a large enough effect in the repeat runs; an effect the other way counts as inactive or inconclusive; also: % is scaled to controls: 0 for no effect and ±100 for the full control effect; nearly all actives have a fitted effect of over 50% in size)
In short: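 Cytotoxicity counter screen read by CellTiter-Glo luminescence (30 min, room temperature) in the same wells as the VDR-bla antagonist readout. HEK 293T VDR-UAS-bla cells had 16 h at 37C with compound and 3 nM (final) 1-alpha,25-dihydroxyvitamin D3, then 2 h with FRET substrate.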

[2] = qHTS assay to identify small molecule agonists of the NFkB signaling pathway - cell viability counter screen (AID 1159515); also: series mostly up to about 61 µM; % is scaled to controls: 0 for no effect and ±100 for the full control effect; nearly all actives have a fitted effect of over 55% in size
In short: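 NFkB-bla ME-180 cells, 2,000/well, plated overnight at 37 C; compound added for 5 hr at 37 C. Viability read in the same wells as the bla reporter, by CellTiter-Glo luminescence after 30 min at room temperature.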

[3] = qHTS assay to identify small molecule agonists of the endoplasmic reticulum stress response signaling pathway (AID 1159516; active = well fitted activation curve with a large enough effect in the signal ratio in the repeat runs, not every such curve was filed as active; the % refers to the signal ratio; also: % is scaled to controls: 0 for no effect and ±100 for the full control effect)
In short: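 CellSensor ESRE-bla HeLa cells, 1,500 per well, plated overnight, then exposed to compounds for 5 hr at 37 C. Beta-lactamase reporter read with LiveBLAzer B/G FRET substrate after 2 hr at room temperature, 405 nm excitation, 460 and 530 nm emission.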

[4] = biological target: Nuclear receptor ROR-gamma (Homo sapiens) (UniProt P51449); experiment: qHTS assay to identify small molecule antagonists of the retinoid-related orphan receptor gamma (ROR-gamma) signaling pathway (AID 1159521; active = well fitted curve in the direction sought with a large enough effect in the repeat runs; an effect the other way counts as inactive or inconclusive; also: top concentration of the series differs between compounds; % is scaled to controls: 0 for no effect and ±100 for the full control effect; nearly all actives have a fitted effect of over 50% in size)
In short: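 Antagonist read-out: drop in luminescence (ONE-Glo) from an RORE-LUC reporter in CHO cells with doxycycline-inducible ROR-gamma; 2 hr compound pretreatment, 1 uM doxycycline, 16 hr incubation at 37 C.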

[5] = qHTS assay to identify small molecule agonists of the AP-1 signaling pathway - cell viability counter screen (AID 1159525); also: nearly all actives have a fitted effect of over 55% in size
In short: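 AP-1-bla ME-180 cells in Opti-MEM with 0.5% dialyzed FBS, compound exposure 5 h at 37 C in 15-point titration. Viability read in the same wells as ATP content by CellTiter-Glo luminescence, normalised to tetra-n-octylammonium bromide and DMSO controls.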

[6] = qHTS assay to identify small molecule agonists of the AP-1 signaling pathway (AID 1159526); also: % is scaled to controls: 0 for no effect and ±100 for the full control effect
[7] = biological target: Retinoic acid receptor RXR-alpha (Homo sapiens) (UniProt P19793); experiment: qHTS assay to identify small molecule agonists of the RXR signaling pathway (AID 1159527); also: % is scaled to controls: 0 for no effect and ±100 for the full control effect; nearly all actives have a fitted effect of over 35% in size
Sequence of Retinoic acid receptor RXR-alpha (Homo sapiens) (P19793 whole entry, looked up): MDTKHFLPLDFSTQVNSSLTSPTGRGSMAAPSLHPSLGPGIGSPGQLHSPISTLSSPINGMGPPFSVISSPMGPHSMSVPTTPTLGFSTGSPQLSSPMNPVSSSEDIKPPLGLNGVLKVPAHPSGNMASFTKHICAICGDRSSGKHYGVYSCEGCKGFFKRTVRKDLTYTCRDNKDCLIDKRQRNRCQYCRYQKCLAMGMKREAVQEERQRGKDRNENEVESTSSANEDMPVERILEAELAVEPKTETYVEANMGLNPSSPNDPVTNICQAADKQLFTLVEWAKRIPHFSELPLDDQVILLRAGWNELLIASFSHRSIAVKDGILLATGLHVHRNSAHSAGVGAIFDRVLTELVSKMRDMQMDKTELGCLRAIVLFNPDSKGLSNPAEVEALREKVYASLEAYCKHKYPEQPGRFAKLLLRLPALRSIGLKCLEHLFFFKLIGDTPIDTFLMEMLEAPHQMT
In short: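 Agonist-mode beta-lactamase reporter assay: HEK 293T RXR-alpha-UAS-bla cells treated 16 hr at 37 C with compounds, 9-cis retinoic acid as positive control. LiveBLAzer FRET substrate, 405 nm excitation, 460/530 nm emission.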

[8] = qHTS assay to identify small molecule antagonists of the retinoid-related orphan receptor gamma (ROR-gamma) signaling pathway - cell viability counter screen (AID 1159520; active = well fitted curve in the direction sought with a large enough effect in the repeat runs; an effect the other way counts as inactive or inconclusive; also: % is scaled to controls: 0 for no effect and ±100 for the full control effect; nearly all actives have a fitted effect of over 50% in size)
In short: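 Tet-on ROR gamma CHO cells were given compounds for 2 hr, then doxycycline hyclate at 1 uM final, and incubated 16 hr at 37 C. Viability was measured as ATP content by CellTiter-Glo luminescence.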

[9] = qHTS assay to identify small molecule agonists of the endoplasmic reticulum stress response signaling pathway - cell viability counter screen (AID 1159517);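 also: HeLa cells carrying an ER stress response element beta-lactamase reporter; series mostly up to about 61 µM; % is scaled to controls: 0 for no effect and ±100 for the full control effect; nearly all actives have a fitted effect of over 50% in size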
In short: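 Counter-screen wells were identical to the reporter wells. Cells were plated at 1,500 per well and dosed for 5 hr, then read for luminescence 30 min after CellTiter-Glo addition.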

Nc1ccc(F)cc1
inactive: Potency [1] | Potency [2] | Potency [3] | Potency [4] | Potency [5] | outcome [6] | Potency [7]

Cc1ccc2c(c1[N+](=O)[O-])C(=O)c1ccccc1C2=O
inactive: Potency [1] | Potency [2] | Potency [3] | Potency [8] | Potency [4] | Potency [7]

COc1ccc(C(=O)NCc2ccc(OCCN(C)C)cc2)cc1OC
inactive: Potency [1] | Potency [2] | Potency [3] | Potency [8] | Potency [4] | Potency [5] | outcome [6] | Potency [7]

CC(C)N=C=NC(C)C
inactive: Potency [1] | Potency [2] | Potency [3] | Potency [8] | Potency [4] | Potency [5] | outcome [6] | Potency [7]

CCCCCCCCCCCCCCCC(=O)OCC
inactive: Potency [1] | Potency [2] | Potency [3] | Potency [8] | Potency [4] | Potency [5] | outcome [6] | Potency [7]

CCCCCC
inactive: Potency [1] | Potency [2] | Potency [3] | Potency [4] | Potency [5] | outcome [6] | Potency [7]

CC(C)c1ccc(C#N)cc1
inactive: Potency [1] | Potency [2] | Potency [9] | Potency [8] | Potency [4] | Potency [5] | outcome [6] | Potency [7]

CCCCCCCCCCCCCCN(C)C
inactive: Potency [1] | Potency [2] | Potency [9] | activity, negative = cytotoxicity [8] 0.214% [at 19 µM] | activity change, negative = inhibition [4] -1.54% [at 19 µM] | viability change, negative = cytotoxic [5] 1.48% [at 15.8 µM] | activation [6] -14.8% [at 15.8 µM] | activation [7] 7.58% [at 15.8 µM]

Oc1ccc2c(c1)Cc1ccccc1-2
inactive: Potency [1] | Potency [2] | Potency [3] | Potency [8] | Potency [4] | Potency [5] | outcome [6]

NC(=O)CCCCC(N)=O
inactive: Potency [1] | Potency [2] | Potency [9] | Potency [8] | Potency [4] | Potency [5] | outcome [6] | Potency [7]

Cc1ccc(N(CC2=NCCN2)c2cccc(O)c2)cc1
inactive: Potency [1] | Potency [2] | Potency [9] | Potency [8] | Potency [4] | Potency [5] | outcome [6] | Potency [7]

CC(C)(O)CCc1ccccc1
inactive: Potency [1] | Potency [2] | Potency [9] | Potency [8] | Potency [4] | Potency [5] | outcome [6] | Potency [7]

Nc1ccc(S(=O)(=O)NCc2ccccc2)cc1
inactive: Potency [2] | Potency [3] | Potency [8] | Potency [4] | Potency [5] | outcome [6] | Potency [7]

Cc1cccc(C)c1NC(=O)c1cc(S(N)(=O)=O)c(Cl)cc1O
inactive: Potency [1] | Potency [2] | Potency [3] | Potency [8] | Potency [4] | Potency [5] | outcome [6] | Potency [7]

CC(=O)C(C)=O
inactive: Potency [1] | Potency [2] | Potency [9] | Potency [8] | Potency [4] | outcome [6] | Potency [7]

COc1ccc(CCN(C)CCCN2CCc3cc(OC)c(OC)cc3CC2=O)cc1OC
inactive: Potency [1] | Potency [2] | Potency [9] | Potency [8] | Potency [4] | Potency [5] | outcome [6] | Potency [7]

CC(C)C1CCC(C(=O)N[C@H](Cc2ccccc2)C(=O)O)CC1 (stereo partly drawn)
inactive: Potency [1] | Potency [2] | Potency [3] | Potency [8] | Potency [4] | Potency [5] | outcome [6] | Potency [7]

CC(C)(C)C1(CCc2ccc(Cl)cc2)CO1 (stereo not drawn)
inactive: Potency [1] | Potency [2] | Potency [3] | Potency [8] | Potency [4] | Potency [5] | Potency [7]

CC(=O)OCCC1CCCCC1
inactive: Potency [1] | Potency [2] | Potency [9] | Potency [4] | Potency [5] | outcome [6] | Potency [7]

CCN(CC)CCOC(=O)C(c1ccccc1)c1ccccc1
inactive: Potency [1] | Potency [2] | Potency [3] | Potency [8] | Potency [4] | Potency [5] | outcome [6] | Potency [7]

CC(=O)OCC(C)C
inactive: Potency [1] | Potency [2] | Potency [9] | Potency [8] | Potency [4] | outcome [6]

COc1ccc(C2C(=O)c3ccccc3C2=O)cc1
inactive: Potency [1] | Potency [2] | Potency [3] | Potency [4] | outcome [6] | Potency [7]

O=S(=O)(O)CO
inactive: Potency [2] | Potency [3] | Potency [8] | Potency [5] | outcome [6] | Potency [7]

CCC(CO)(CO)[N+](=O)[O-]
inactive: Potency [1] | Potency [2] | Potency [9] | Potency [8] | Potency [4] | Potency [5] | outcome [6] | Potency [7]

O=C(O)CCC(=O)OC[C@@H](NC(=O)C(Cl)Cl)[C@H](O)c1ccc([N+](=O)[O-])cc1
inactive: Potency [1] | Potency [2] | Potency [3] | Potency [8] | Potency [4] | Potency [5] | outcome [6] | Potency [7]

O=C(O)/C=C/c1ccc(O)c(O)c1
inactive: Potency [1] | Potency [2] | Potency [9] | Potency [8] | Potency [4] | Potency [5] | outcome [6]

C=CCOC(=O)COCCC(C)C
inactive: Potency [1] | Potency [2] | Potency [3] | Potency [8] | Potency [4] | Potency [5] | outcome [6] | Potency [7]

CCOC(=O)c1ccc(NC(=O)CN2CCCCC2)cc1
inactive: Potency [1] | Potency [2] | Potency [9] | Potency [8] | Potency [4] | Potency [5] | outcome [6] | Potency [7]
